GPR151 ag: activators of human GPR151; 1% of 650,000 active; Q8TDV0; PathHunter beta-arrestin GPR151 cells, luminescence; AID 1508602; activation, % at 11.2 µM; in the data active = activation above about 4.9%;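 note: 0% = median of compound wells and 100% = cells with positive control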
Target sequence (Q8TDV0 whole entry, looked up): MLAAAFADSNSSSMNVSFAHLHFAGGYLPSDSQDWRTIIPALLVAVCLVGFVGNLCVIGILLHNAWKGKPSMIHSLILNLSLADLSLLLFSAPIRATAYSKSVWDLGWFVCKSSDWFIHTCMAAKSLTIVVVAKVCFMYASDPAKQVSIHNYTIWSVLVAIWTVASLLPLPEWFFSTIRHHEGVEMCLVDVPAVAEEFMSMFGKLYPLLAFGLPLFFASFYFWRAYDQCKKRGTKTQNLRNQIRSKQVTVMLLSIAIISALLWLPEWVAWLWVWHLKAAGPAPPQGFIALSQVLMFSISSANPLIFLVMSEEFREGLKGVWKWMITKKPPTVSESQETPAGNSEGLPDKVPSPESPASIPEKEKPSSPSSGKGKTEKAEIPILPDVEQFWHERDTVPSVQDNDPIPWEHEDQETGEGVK
TEAD-YAP block: TEAD-YAP interaction inhibition; HEK-TIYL cells, TEAD-Gal4/YAP UAS-luciferase luminescence; inhibition, % at 9.12 µM; 1.4% of 640,000 active; in the data active = inhibition above about 32%;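 note: 0% = median of test compound wells and 100% = reference inhibitor wells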
FBW7 activator: activators of human E3 ligase FBW7; AlphaScreen FBW7–phospho-cyclin E peptide binding, activator screen; normalized activity (activation), % at 26.1 µM; 0.13% of 650,000 active; AID 1259310; in the data active = normalized activity above about 1.9%;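 note: purified mutant Fbw7 with reduced substrate affinity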
MITF inh: human MITF inhibition, primary screen | O75030 | AlphaScreen MITF homodimerization, bead proximity signal | inhibition, % at 2.6 µM | 0.91% of 650,000 active | AID 1259374; in the data active = inhibition above about 50%;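 note: 0% = vehicle wells with protein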
An asterisk follows results filed as active; . = no result given. This is a sample that favours compounds with a hit; in the whole collection about 3.5% have one here.

SMILES | GPR151 ag | TEAD-YAP block | FBW7 activator | MITF inh
O=[N+]([O-])c1ccccc1S(=O)(=O)N1CCN(c2ncccn2)CC1 | 0 | -2 | 0 | -2
O=C1NC2(CCN(C(=O)c3csc4c3CCCC4)CC2)Nc2ccccc21 | -1 | 40* | 0 | 21
C(=Nc1ccc(N2CCOCC2)cc1)c1ccccc1 | 0 | 65* | -1 | 14
COc1ccc(/C=C/C(=O)NCCC(C)C)cc1OC | 0 | -5 | 0 | 3
Cc1[nH]c2ccccc2c1C(Nc1nccs1)c1ccc(F)cc1 (stereo unspecified) | 0 | -28 | 0 | 4
Cc1ccc(N/C=C/C(=O)c2cccs2)cc1 | 1 | 81* | 0 | 37
CC(=O)N1CCc2cc(NC3CCN(Cc4ccccc4)CC3)ccc21 | 0 | -10 | 0 | -10
Cc1cc(C)c(C=Nc2ccccc2C(N)=O)c(C)c1 | 1 | 10 | 0 | -3
CCCCNc1nc(Nc2ccccc2)c2cnn(C)c2n1 | 1 | 5 | 0 | 0
Oc1c(C(c2cccs2)N2CCN(c3ccccn3)CC2)ccc2cccnc12 (stereo unspecified) | 1 | 91* | 0 | 38
Cc1cc(Cl)ccc1-n1c(-c2cccc([N+](=O)[O-])c2)n[nH]c1=S | 2 | 8 | 0 | -3
c1cnc2ccc(Nc3nc(NCc4nc5ccccc5[nH]4)c4ncn(-c5ccsc5)c4n3)cc2c1 | 0 | 49* | 42* | -16
O=C1/C(=C/c2ccc3c(c2)OCO3)COc2ccccc21 | 2 | -13 | 0 | 14
C(=C\c1ccccc1)/COc1ccccc1 | 1 | 1 | 0 | -5
COc1cccc(C2=CC(c3cc(OC)c(OC)c(OC)c3)n3nnnc3N2)c1 (stereo unspecified) | -1 | 57* | 0 | 7
Brc1ccc(CN2CCC(N3CCCCC3)CC2)cc1 | -1 | -8 | 0 | 42
Cc1nc(CN2CCN(C(=O)CCl)CC2)cs1 | 4 | 48* | 0 | 4
c1ccc(CNc2nc(Nc3cnccn3)nc3nc[nH]c23)cc1 | 3 | 17 | 11* | 5
COc1ccc(-c2cnc3ccc(NCCc4ccccn4)nn23)cc1 | 0 | 36* | 0 | -9
CC(C)C(C(=O)O)N1C(=O)/C(=C/C=C/c2ccco2)SC1=S (stereo unspecified) | 0 | -2 | -1 | 64*
NC(=O)c1ccccc1Nc1cc(NC(=O)Cc2ccc3c(c2)OCO3)ncc1C(F)(F)F | -1 | 100* | 1 | 18
Cc1cc2ncn(S(=O)(=O)c3ccc(Cl)c(Cl)c3)c2cc1C | -1 | 4 | 0 | 10
CC1CCc2c(sc(NC(=O)c3ccccc3)c2C(=O)O)C1 (stereo unspecified) | -4 | 70* | 0 | 16
c1ccc(-c2ccc(-c3nc(-c4ccccn4)no3)cc2)cc1 | -12 | 95* | 0 | -2
O=C(Cc1ccc([N+](=O)[O-])cc1)OCC(=O)c1ccc2ccccc2c1 | 1 | 46* | 0 | 20
SMILES | GPR151 ag | TEAD-YAP block | FBW7 activator | MITF inh
NC(=O)/C(=C\c1ccc(Br)cc1)NC(=O)c1ccco1 | 1 | 13 | 0 | -2
COc1cc(/C=C2\Oc3c(ccc(O)c3CN3CCCCC3)C2=O)cc(OC)c1OC | 2 | 32* | 0 | 13
Cc1cccc(C)c1NC1=NC2CS(=O)(=O)CC2S1 (stereo unspecified) | -1 | -2 | 0 | 7
C[C@@H](O)CCC[C@H](O)/C=C/C1=C(C/C=C\CCCC(=O)O)C(=O)CC1 | -1 | . | . | 0
c1ccc(-n2cnc3c(NCCN4CCOCC4)nc(-c4ccc(N5CCOCC5)nc4)nc32)cc1 | 0 | 59* | 0 | 2
COC(F)(C(=O)Nc1ccc(OC(F)(F)F)cc1)C(F)(F)F (stereo unspecified) | 0 | -3 | 0 | 4
Cc1cc(C)c(C#N)c(SC/C=C/CSc2nc(C)cc(C)c2C#N)n1 | -1 | -8 | 0 | -19
Cc1nc2ccccc2c2c1C(c1cccs1)C(C#N)=C(N)O2 (stereo unspecified) | -1 | -5 | 0 | 4
CCN(CC)c1ccc(N/C(N)=N/c2nc(C)cc(C)n2)cc1 (tested in a mixture with another compound) | 1 | 58* | 0 | 17
Cc1ccc(-c2nc3cc(NC(=S)NC(=O)c4ccc(Cl)cc4)ccc3o2)cc1 | 1 | -31 | 0 | -10
CCc1cc2c(=O)oc(-c3ccccc3C)nc2s1 | 0 | -2 | 0 | 4
O=C1C=CC(=NS(=O)(=O)c2ccc(C(=O)O)cc2)C=C1 | 0 | 7 | 0 | 56*
CC1(Cc2cccc(C(N)=O)c2)C(=O)Nc2cc(C(F)(F)F)ccc21 (stereo unspecified) | -1 | 11 | 0 | 4
c1cncc(CSc2ncccc2-c2nc3ccccc3[nH]2)c1 | 0 | 3 | 1 | 25
O=C(Cn1c(=O)n(Cc2ccc(Cl)cc2)c(=O)c2cccnc21)Nc1ccc(F)cc1 | 0 | 4 | 0 | 4
Cc1ccccc1-c1ccc(N2CCN(S(C)(=O)=O)CC2)nn1 | -9 | 45* | 0 | -10
COc1cn(-c2ccc(F)cc2)nc1C(=O)Nc1ccccc1SC | 1 | 32* | 0 | 6
Cc1ccc(N(CCC(N)=O)C(=O)CCl)cc1 | 0 | 76* | 0 | -1
Cc1ccc(CN2CCN(S(=O)(=O)c3ccc(C)cc3)CC2)cc1 | 1 | 1 | 0 | -6
O=C(c1cc2ccccc2cc1O)N1N=C(C(F)F)CC1(O)C(F)F (stereo unspecified) | -3 | -4 | 1 | 1
Cc1cccc(Cn2ccn(-c3cccc(Cl)c3)c(=O)c2=O)c1 | 0 | 51* | 0 | -13
CCOC(=O)c1sc(-c2ccccc2)cc1NC(=O)c1cc2ccccc2cc1OC | -1 | -20 | 0 | -11
Cn1nc(CC(=O)NCC2COc3ccccc3O2)c2ccccc2c1=O (stereo unspecified) | 0 | 36* | 0 | 11
Cc1ccc(-n2[nH]c(C)c(C=Nc3ccc(S(=O)(=O)N4CCCCC4)cc3)c2=O)cc1 | -2 | 5 | 0 | -1
COCCNC(=O)c1cccc(OC2CCN(Cc3ccsc3)CC2)c1 | 0 | 10 | 0 | 1
SMILES | GPR151 ag | TEAD-YAP block | FBW7 activator | MITF inh
CCCN(CCC)S(=O)(=O)c1ccc(C)c(C)c1 | -1 | 1 | 1 | 4
Cc1ccn2cc(-c3ccc(O)c(O)c3)nc2c1 | -7 | 64* | 0 | 21
Cc1cc(Br)ccc1NC(=O)CCCNC(=O)Cn1cnc2sc3c(c2c1=O)CCCC3 | 0 | 1 | 0 | -5
CN(C)c1cccc2c(S(=O)(=O)Nc3nccnc3-c3ccc(CO)cc3)cccc12 | 0 | 10 | 0 | 46
CN(C)/C=C(\C#N)C(=O)N=C1CCCN1C | 1 | -6 | 0 | 3
O=C(c1cccc(Br)c1)N1CC(c2nc(-c3cccs3)no2)C1 | 0 | 6 | 0 | 8
O=C(Nc1ccc2c(c1)CN(S(=O)(=O)c1cccnc1)CC2)c1ccccc1Cl | 3 | 46* | 0 | -6
O=C(NC(=S)Nc1cccc(-c2nc3ncccc3o2)c1)c1ccc(I)cc1 | -1 | -4 | 0 | 11
O=[N+]([O-])c1ccc(C(Nc2nccs2)c2ccc3cccnc3c2O)cc1 (stereo unspecified) | -1 | 27 | -2 | 18
c1cn2c(-c3ccsc3)cnc2c(Nc2ccc3[nH]ccc3c2)n1 | -1 | 56* | 0 | 4
O=C(NCc1cccnc1)c1ccc(C#Cc2ccccc2)o1 | 0 | 99* | 0 | -2
